Source: PubChem BioAssay AID504727 (Broad Institute, 2011)
Active and inactive are the calls of the source.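 How the source made its calls: active means fitted half-maximal concentration AC50 at or below ten times the highest valid tested dose, with signal falling as DNA is displaced (actives reach about 34 µM in these data); inconclusive means flat fit at moderate signal loss, or poor fit quality; inactive means the rest, including signal rising instead of falling.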

test: DNA intercalators displacing acridine orange, dose response, artefact control for KSHV LANA DNA-binding inhibitor project, biochemical, fluorescence polarization, cherry-picked samples, set 2 (AID 504727); settings: AC50: Acridine orange-DNA displacement; series mostly up to 35 µM

SMILES	AC50
NNC(=O)C1C(O)CCC2CN3CCc4c([nH]c5ccccc45)C3CC21 (stereo not drawn)	inactive
COc1cccc(NC(=S)N2CCN(C(c3ccccc3)c3ccccc3)CC2)c1	inactive
Cc1cc(C(F)(F)F)c2c(N)c(C(=O)Nc3cc(C)on3)sc2n1	inactive
CCOC(=O)N1CCN(C(=S)NC(=O)c2cccc(OC)c2)CC1	inactive
NC(=O)C1(N2CCCCC2)CCN(Cc2ccc(Br)cc2)CC1	inactive
COc1cc(CN2CC(=O)N(c3cc(Cl)ccc3C)C2=S)cc(OC)c1OC	inactive
O=C(O)c1cccc(NC2=Nc3cccc4cccc2c34)c1	inactive
CCNC(=O)COC(=O)c1cccc(Br)c1	inactive
O=C1/C(=C/C=C/c2ccco2)SC(=S)N1NS(=O)(=O)c1ccccc1	inactive
Cc1cc2nc(SCCN3CCOCC3)[nH]c2cc1C	inactive
COc1ccc(Cl)cc1C(=O)NNC(=O)c1cc2ccccc2o1	inactive
CCc1nnc(NC(=O)c2cccc(S(=O)(=O)N(C)c3ccccc3)c2)s1	inactive
NS(=O)(=O)c1cc(C(=O)NC2CCSc3ccccc32)ccc1Cl (stereo not drawn)	inactive
Cc1ccc(C(=O)c2coc3ccc(O)c(Cl)c23)cc1	inactive
CCN(C(=O)COC(=O)CCCOc1ccc(Cl)cc1C)c1c(N)n(Cc2ccccc2)c(=O)[nH]c1=O	inactive
O=C(CN1C(=O)/C(=C/c2ccco2)SC1=S)Nc1ccc(C(=O)O)c(O)c1	inactive
Cn1cc(C(=O)c2ccc(Cl)cc2Cl)cc1C(=O)N/N=C(\N)COc1ccccc1	inactive
COC(=O)c1c(C)oc2ccc(N(C(C)=O)S(=O)(=O)c3ccccc3)cc12	inactive
COc1ccc(-c2nc(C(=O)O)cs2)cc1OC	inactive

SMILES	AC50
O=[N+]([O-])c1cccc(CSc2nc3ccccc3[nH]2)c1	inactive
CC(C)C(=O)N1CCN(c2ccccc2NC(=S)NC(=O)c2ccco2)CC1	inactive
CCOc1ccc2noc3c2c1C(=O)c1ccccc1-3	728 nM (active)
C=CCOC(=O)C1=C[C@H](c2csc3ccccc23)C[C@H](OCc2ccc(CO)cc2)O1	inactive
O=C1c2ccccc2C(=O)N1Cc1ccc2c(c1)OCO2	inactive
Nc1c(/C=C2/C=CC(=O)C(O)=C2)c(=O)nc2sc(CC(=O)N3CCCCC3)nn12	inactive
Cc1ccc(C(CC(=O)N2CCCCC2)c2ccccc2)c(O)c1C (stereo not drawn)	inactive
O=C(O)/C(=C\c1cccs1)Sc1nnc(-c2ccc(F)cc2)o1	inactive
CC(=O)N/C(=C/c1ccc(OS(=O)(=O)c2ccc(C)cc2)cc1)C(=O)Nc1ccc(C(=O)O)cc1	inactive
CCn1c(=O)c(C(=O)NCCN2CCCCC2)c(O)c2ccccc21	inactive
Nc1c(C(=O)Nc2ccccc2F)sc2nc(Cc3ccccc3)cc(C(F)(F)F)c12	20200 nM (active)
COc1ccc(-c2csc(NC(=O)CSc3nc(C)nc4sc(C(=O)O)c(C)c34)n2)cc1	inactive
Cc1cccc(Nc2nc(N)c([N+](=O)[O-])c(NCc3ccccc3)n2)c1	inactive
Nc1c(-c2ccccn2)cnn1-c1nc(-c2ccc(F)cc2)cs1	inactive
CCNc1ccc2noc3c2c1C(=O)c1ccccc1-3	935 nM (active)
Cc1ccc(NC(=S)N/C(=N/S(=O)(=O)c2ccccc2)c2ccccc2)cc1	inactive
COC(=O)c1ccccc1-c1c2ccc(=N)cc-2oc2cc(N)ccc12	35 nM (active)
C=CCNC(=O)c1cn(CC)c2cc(N3CCN(C(=O)c4ccco4)CC3)c(F)cc2c1=O	inactive
CC1(C)CCCN(C(=O)c2coc(=O)c(Br)c2)C1	inactive
